According to PubChem BioAssay (Tox21):
Where “and” joins values, the source holds several entries; their conditions need not be identical. Identical values can stand only once. Records with an inconclusive call do not appear. A call without a number means that no potency is given here. Calls of active or inactive are those of the source. Unless noted, the call rests on the fitted dose curve.

Tests used:
[1] = Nuclear factor erythroid 2-related factor 2/antioxidant responsive element (Nrf2/ARE) small molecule agonists: qHTS cell viability counter screen in human keratinocytes (AID 1919968; active means well fitted curve in the direction sought with a large enough effect in the repeat runs; an effect the other way counts as inactive or inconclusive; further: nearly all actives have a fitted effect of over 55% in size)
Outline: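 After a 5 h attachment period, ARE-reporter keratinocytes were dosed with compounds in DMSO and then cultured 23 h at 37 C. Cell viability came from CellTiter-Fluor signal read after a further 1 h.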

[2] = Nuclear factor erythroid 2-related factor 2/antioxidant responsive element (Nrf2/ARE) small molecule agonists: luciferase reporter gene qHTS assay in human keratinocytes (AID 1919969); further: nearly all actives have a fitted effect of over 35% in size; further: potency means the concentration at half of the fitted maximal effect
[3] = biological target: Gonadotropin-releasing hormone receptor (Homo sapiens) (UniProt P30968); assay: Human gonadotropin-releasing hormone receptor (GnRHR) small molecule agonists, calcium flux assay in GnRHR-HEK293 cells (AID 1920063); further: nearly all actives have a fitted effect of over 35% in size
Gonadotropin-releasing hormone receptor (Homo sapiens), sequence (P30968 whole entry, looked up): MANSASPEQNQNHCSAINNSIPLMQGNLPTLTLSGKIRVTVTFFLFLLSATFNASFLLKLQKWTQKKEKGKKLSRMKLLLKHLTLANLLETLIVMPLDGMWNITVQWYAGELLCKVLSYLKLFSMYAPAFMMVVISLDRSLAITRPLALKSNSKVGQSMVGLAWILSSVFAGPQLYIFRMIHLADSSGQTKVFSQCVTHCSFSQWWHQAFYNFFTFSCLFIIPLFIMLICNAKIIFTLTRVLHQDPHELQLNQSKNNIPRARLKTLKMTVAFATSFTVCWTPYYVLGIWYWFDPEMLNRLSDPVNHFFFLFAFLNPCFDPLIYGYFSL
Outline: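 We seeded human GnRHR-expressing HEK293 cells for 18 hours, loaded them with calcium dye for an hour at 37 C, added test compounds, and recorded fluorescence intensity kinetically for three minutes.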

[4] = biological target: KiSS-1 receptor (Homo sapiens) (UniProt Q969F8); assay: Human kisspeptin (KISS1R) small molecule agonists, calcium flux assay in KISS1R-HEK293 cells (AID 1920064; active means well fitted curve in the direction sought with a large enough effect in the repeat runs; an effect the other way counts as inactive or inconclusive)
KiSS-1 receptor (Homo sapiens), sequence (Q969F8 whole entry, looked up): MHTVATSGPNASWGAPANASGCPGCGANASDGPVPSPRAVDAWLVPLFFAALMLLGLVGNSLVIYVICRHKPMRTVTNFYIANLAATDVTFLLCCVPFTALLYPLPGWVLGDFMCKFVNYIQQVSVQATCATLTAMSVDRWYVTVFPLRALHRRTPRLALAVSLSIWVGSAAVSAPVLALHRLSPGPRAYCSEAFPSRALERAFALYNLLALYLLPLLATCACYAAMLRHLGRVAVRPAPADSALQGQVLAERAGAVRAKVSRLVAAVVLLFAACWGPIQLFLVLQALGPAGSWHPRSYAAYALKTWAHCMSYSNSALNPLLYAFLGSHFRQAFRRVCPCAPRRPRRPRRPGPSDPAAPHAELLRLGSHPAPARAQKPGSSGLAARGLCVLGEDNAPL
Outline: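 Kinetic calcium assay, 1 s sampling over 3 min at Ex/Em 480/540, in HEK293 cells engineered with human KISS1R; compounds delivered in DMSO after 1 h dye loading.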

[5] = G protein-coupled receptor (GPCR) small molecule agonists, calcium flux assay: HEK293 wild type cell line counter screen (AID 1920065)
Outline: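 Calcium-sensitive dye, loaded 1 h at 37 C into cells cultured 18 h, reports compound-evoked calcium release as fluorescence (Ex/Em 480/540), measured over 3 min. Agonist mode; 15-point titrations, triplicate.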

[6] = p53 small molecule agonists, cell-based qHTS assay with human liver microsomes (AID 1963577)
Outline: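 Compounds act here after metabolic activation: human liver microsomes and NADPH, both at 0.5 mg/mL final, were co-added to p53RE-bla cells. Incubation ran 16 h at 37 C, followed by LiveBLAzer detection.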

[7] = p53 small molecule agonists, cell-based qHTS assay with rat liver microsomes (AID 1963578)
Outline: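 Read-out is beta-lactamase reporter fluorescence (LiveBLAzer, 2 h, room temperature, dark) in p53RE-bla cells treated 16 h at 37 C with compound, rat liver microsomes and NADPH, both 0.5 mg/mL final.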

[8] = p53 small molecule agonists, cell-based qHTS assay: qHTS cell viability counter screen (AID 1963581); further: nearly all actives have a fitted effect of over 45% in size
Outline: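 Following 5 h attachment, HCT-116 p53RE-bla cells took up compound for 16 h at 37 C; the reporter was read with B/G FRET substrate (2 h RT), and viability then via CellTiter-Glo ATP luminescence.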

[9] = p53 small molecule agonists, cell-based qHTS assay (AID 1963582; active means well fitted activation curve with a large enough effect in the signal ratio in the repeat runs, not every such curve was filed as active; the % refers to the signal ratio; further: potency means the concentration at half of the fitted maximal effect)
Outline: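 In this cell-based concentration-response screen, a p53 response element drives beta-lactamase; cells received DMSO-borne compounds after 5 h culture and were incubated a further 16 h before FRET substrate development.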

[10] = biological target: 5-hydroxytryptamine receptor 2A (Homo sapiens) (UniProt P28223); assay: 5-hydroxytryptamine receptor 2A (HTR2A) small molecule antagonists, cell-based qHTS assay (AID 1963586); further: nearly all actives have a fitted effect of over 45% in size
5-hydroxytryptamine receptor 2A (Homo sapiens), sequence (P28223 whole entry, looked up): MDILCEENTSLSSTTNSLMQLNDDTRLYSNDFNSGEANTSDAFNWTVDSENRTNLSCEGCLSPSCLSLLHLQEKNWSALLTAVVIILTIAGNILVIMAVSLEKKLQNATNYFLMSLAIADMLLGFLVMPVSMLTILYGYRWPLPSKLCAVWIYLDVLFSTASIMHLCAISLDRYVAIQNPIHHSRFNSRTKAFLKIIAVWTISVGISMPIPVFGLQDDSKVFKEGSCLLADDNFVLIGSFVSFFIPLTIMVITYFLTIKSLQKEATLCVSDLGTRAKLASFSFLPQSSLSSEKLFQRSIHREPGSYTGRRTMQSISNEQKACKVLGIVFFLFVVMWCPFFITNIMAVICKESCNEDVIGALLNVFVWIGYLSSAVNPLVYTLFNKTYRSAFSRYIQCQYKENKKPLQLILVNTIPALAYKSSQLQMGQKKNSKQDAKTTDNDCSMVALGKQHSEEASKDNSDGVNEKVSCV
Outline: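 Antagonist-mode intracellular calcium assay: DOI (4 nM) added after 5 min compound pre-incubation at room temperature to dye-loaded HTR2A-CHO cells. Fluorescence followed for 3 min, sampled every second.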

[11] = biological target: 5-hydroxytryptamine receptor 2A (Homo sapiens) (UniProt P28223); assay: 5-hydroxytryptamine receptor 2A (HTR2A) small molecule agonists, cell-based qHTS assay (AID 1963587); further: nearly all actives have a fitted effect of over 30% in size
Outline: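 HTR2A-CHO cells, plated 18 h at 37 C/5% CO2, dye-loaded 1 h at 37 C; compounds in DMSO added by pin tool (agonist mode). Intracellular calcium flux read as kinetic fluorescence on FDSS over 2 min at 1 s intervals.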

[12] = biological target: Muscarinic acetylcholine receptor M1 (Homo sapiens) (UniProt P11229); assay: Cholinergic receptor muscarinic 1 (CHRM1) small molecule antagonists, cell-based qHTS assay (AID 1963588); further: nearly all actives have a fitted effect of over 40% in size
Muscarinic acetylcholine receptor M1 (Homo sapiens), sequence (P11229 whole entry, looked up): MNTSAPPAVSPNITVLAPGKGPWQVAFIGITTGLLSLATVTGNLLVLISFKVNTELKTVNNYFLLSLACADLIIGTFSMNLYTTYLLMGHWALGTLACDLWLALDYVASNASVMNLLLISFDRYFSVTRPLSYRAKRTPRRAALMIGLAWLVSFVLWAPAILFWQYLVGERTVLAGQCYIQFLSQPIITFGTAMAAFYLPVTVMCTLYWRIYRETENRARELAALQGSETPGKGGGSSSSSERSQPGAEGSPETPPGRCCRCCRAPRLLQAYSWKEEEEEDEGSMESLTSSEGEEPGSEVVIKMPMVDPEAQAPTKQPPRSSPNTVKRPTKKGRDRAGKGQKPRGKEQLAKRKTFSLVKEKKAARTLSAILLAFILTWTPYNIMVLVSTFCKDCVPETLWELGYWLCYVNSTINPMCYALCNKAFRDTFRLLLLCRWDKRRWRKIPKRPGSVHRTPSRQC
Outline: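 CHRM1-CHO calcium-flux assay, antagonist mode. Cells were seeded 18 h, dye-loaded 1 h at 37 C and given compound for 5 min at RT, then acetylcholine was added at 50nM. FDSS fluorescence was read 3 min; 15 concentrations, three runs.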

[13] = biological target: Muscarinic acetylcholine receptor M1 (Homo sapiens) (UniProt P11229); assay: Cholinergic receptor muscarinic 1 (CHRM1) small molecule agonists, cell-based qHTS assay (AID 1963589); further: nearly all actives have a fitted effect of over 35% in size
Outline: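 Measures agonist-induced intracellular calcium rise. Stable human CHRM1 CHO line, 1 h dye load at 37 C, compounds from DMSO, kinetic fluorescence read.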

[14] = cAMP Responsive Elements (CRE) small molecule agonists, cell-based qHTS assay (AID 1963590)
Outline: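 A CRE-responsive beta-lactamase reporter in HEK 293T cells was used. Treatment ran 3 h at 37 C; detection used LiveBLAzer B/G FRET substrate for 2 h at room temperature.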

[15] = cAMP Responsive Elements (CRE) small molecule antagonists, cell-based qHTS assay (AID 1963591; active means well fitted inhibition curve with a large enough effect in the signal ratio in the repeat runs, not every such curve was filed as active; the % refers to the signal ratio)
Outline: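 HEK293T cells carrying a CRE-driven beta-lactamase reporter receive compound and NKH477 (0.25 uM final) for 3 h. Fluorescence from LiveBLAzer B/G FRET substrate is read after 2 h at room temperature.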

[16] = biological target: Beta-2 adrenergic receptor (Homo sapiens) (UniProt P07550); assay: Adrenergic beta2 receptor (ADRB2) small molecule antagonists, cell-based qHTS assay (AID 1963592); further: series mostly up to about 92 µM; nearly all actives have a fitted effect of over 50% in size
Beta-2 adrenergic receptor (Homo sapiens), sequence (P07550 whole entry, looked up): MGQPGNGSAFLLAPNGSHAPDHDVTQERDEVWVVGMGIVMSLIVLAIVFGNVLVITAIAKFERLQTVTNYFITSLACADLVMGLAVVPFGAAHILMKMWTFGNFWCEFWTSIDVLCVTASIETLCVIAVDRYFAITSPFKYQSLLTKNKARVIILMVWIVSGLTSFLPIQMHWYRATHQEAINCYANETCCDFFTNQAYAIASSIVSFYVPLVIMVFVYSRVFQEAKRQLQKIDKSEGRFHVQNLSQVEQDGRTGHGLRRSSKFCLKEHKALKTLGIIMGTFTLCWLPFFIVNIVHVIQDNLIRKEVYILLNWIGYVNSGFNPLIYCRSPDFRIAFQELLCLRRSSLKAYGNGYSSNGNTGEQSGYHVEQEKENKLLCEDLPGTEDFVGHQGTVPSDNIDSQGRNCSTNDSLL
Outline: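 Cells (CHO, stable ADRB2 overexpression) incubated 18-20hr at 37C; compounds added from DMSO; agonist mix (1nM isoproterenol, 100uM IBMX, 25uM Ro-20-1724) added; 0.5hr RT; d2-cAMP and anti-cAMP-cryptate added; 1hr RT; 665/615 nm read.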

[17] = biological target: Beta-2 adrenergic receptor (Homo sapiens) (UniProt P07550); assay: Adrenergic beta2 receptor (ADRB2) small molecule agonists, cell-based qHTS assay (AID 1963593);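 further: CHO cells stably overexpressing human ADRB2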
Outline: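 CHO cells stably over-expressing ADRB2 were plated overnight at 37C, then dosed with compounds plus a stimulation mix containing 100uM IBMX and 25uM Ro-20-1724 for 0.5hr at room temperature. cAMP was measured by HTRF competition, 1hr.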

[18] = biological target: D(2) dopamine receptor (Homo sapiens) (UniProt P14416); assay: Dopamine D2 receptor (DRD2) small molecule agonists, cell-based qHTS assay (AID 1963594); further: nearly all actives have a fitted effect of over 35% in size
D(2) dopamine receptor (Homo sapiens), sequence (P14416 whole entry, looked up): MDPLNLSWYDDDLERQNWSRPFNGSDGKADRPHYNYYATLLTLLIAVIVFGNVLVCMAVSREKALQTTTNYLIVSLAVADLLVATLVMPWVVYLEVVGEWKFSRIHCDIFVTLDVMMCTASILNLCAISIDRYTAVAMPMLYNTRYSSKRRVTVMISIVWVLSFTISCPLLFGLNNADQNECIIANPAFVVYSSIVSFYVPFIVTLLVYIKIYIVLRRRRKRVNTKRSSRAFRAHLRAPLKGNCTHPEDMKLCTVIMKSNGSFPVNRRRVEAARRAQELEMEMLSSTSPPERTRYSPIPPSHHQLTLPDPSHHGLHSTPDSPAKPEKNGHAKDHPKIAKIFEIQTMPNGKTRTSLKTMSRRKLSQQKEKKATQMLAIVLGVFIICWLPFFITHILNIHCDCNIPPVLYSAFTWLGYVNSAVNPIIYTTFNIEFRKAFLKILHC
Outline: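 HEK293 cells stably expressing DRD2 were cultured 24 h at 37 C, then given Ro20-1724 (0.1 mM final) and compounds for 10 min at room temperature. NKH477 (200nM) was then added for 30 min. cAMP was read by HTRF.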

[19] = biological target: D(2) dopamine receptor (Homo sapiens) (UniProt P14416); assay: Dopamine D2 receptor (DRD2) small molecule antagonists, cell-based qHTS assay (AID 1963595; active means well fitted inhibition curve with a large enough effect in the signal ratio in the repeat runs, with a control signal flat; the % refers to the signal ratio)
Outline: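 HTRF cAMP read-out at 665 and 620 nm emission (340 nm excitation). Antagonist mode: compounds were tested against 12 nM quinpirole in DRD2-HEK293 cells, with 200 nM NKH477 raising cAMP and 0.1 mM Ro20-1724 blocking its breakdown.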

[20] = p53 small molecule agonists, cell-based qHTS assay with human liver microsomes: qHTS cell viability counter screen (AID 1963579); further: nearly all actives have a fitted effect of over 45% in size
Outline: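 Cells carrying the p53 response-element beta-lactamase reporter are treated for 16 h at 37 C with test compounds in the presence of human liver microsomes and NADPH (both 0.5 mg/mL final); ATP-based CellTiter-Glo luminescence then reports viability.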

Structure (SMILES)	Potency [1]	Potency [2]	Potency [3]	Potency [4]	Potency [5]	Potency [6]	Potency [7]	Potency [8]	Potency [9]	Potency [10]	Potency [11]	Potency [12]	Potency [13]	Potency [14]	Potency [15]	Potency [16]	Potency [17]	Potency [18]	Potency [19]	Potency [20]
NC(=O)c1ccc([N+](=O)[O-])cc1Cl	inactive	inactive	inactive	inactive	inactive	inactive	inactive	inactive	inactive	inactive	inactive	inactive	inactive	inactive	inactive	inactive	inactive	inactive	inactive	–
O=[N+]([O-])c1ccccc1Nc1ccccc1	inactive	inactive	inactive	inactive	inactive	inactive	inactive	inactive	inactive	inactive	inactive	inactive	inactive	inactive	inactive	inactive	–	inactive	inactive	–
CC(C)C(=O)c1ccccc1	inactive	inactive	inactive	inactive	inactive	inactive	inactive	–	–	inactive	–	–	–	inactive	inactive	inactive	–	inactive	inactive	inactive
N=c1nc(N2CCCCC2)cc(N)n1O	inactive	inactive	inactive	inactive	inactive	inactive	inactive	inactive	inactive	inactive	inactive	inactive	inactive	inactive	inactive	inactive	inactive	inactive	inactive	–
C=C(C)C(=O)OC(C)C	inactive	inactive	inactive	inactive	inactive	inactive	inactive	inactive	inactive	inactive	inactive	inactive	inactive	inactive	inactive	inactive	inactive	inactive	inactive	–
CC1=CCC(O)(C(C)C)CC1 (stereo not drawn)	inactive	inactive	inactive	inactive	inactive	inactive	inactive	inactive	–	inactive	inactive	inactive	inactive	inactive	inactive	inactive	inactive	inactive	inactive	inactive
COC(=O)Nc1nc2ccc(Sc3ccccc3)cc2[nH]1	inactive	30.6 µM (active) and 3.35 µM (active)	inactive	inactive	inactive	inactive	inactive	–	363 nM (active)	–	–	–	–	–	inactive	inactive	inactive	inactive	inactive	inactive
CC1(C)CO[C@@H](CC(=O)O)CN1	inactive	inactive	inactive	inactive	inactive	inactive	inactive	inactive	inactive	inactive	inactive	inactive	inactive	inactive	inactive	inactive	inactive	–	inactive	–
Cc1ccc(C(C)(C)O)cc1	inactive	inactive	inactive	inactive	inactive	inactive	inactive	inactive	inactive	inactive	inactive	inactive	inactive	inactive	inactive	inactive	–	inactive	–	–
c1ccc(CCc2ccccc2)cc1	inactive	inactive	inactive	inactive	inactive	inactive	inactive	inactive	inactive	inactive	inactive	inactive	inactive	inactive	inactive	inactive	inactive	inactive	inactive	–
CC(C)CC(O)Cc1ccccc1 (stereo not drawn)	inactive	inactive	inactive	inactive	inactive	inactive	inactive	inactive	inactive	inactive	inactive	inactive	inactive	inactive	inactive	inactive	inactive	inactive	inactive	–
CCOCCC(=O)OCC	inactive	inactive	inactive	inactive	inactive	inactive	inactive	inactive	inactive	inactive	inactive	inactive	inactive	inactive	inactive	inactive	–	inactive	inactive	–
COc1cc(C=O)ccc1OC(=O)C(C)C	inactive	inactive	inactive	inactive	inactive	inactive	inactive	inactive	inactive	inactive	inactive	inactive	inactive	inactive	inactive	inactive	inactive	inactive	inactive	–
CCCCCCCCCCC	inactive	inactive	inactive	inactive	inactive	inactive	inactive	inactive	inactive	inactive	inactive	inactive	inactive	inactive	inactive	inactive	–	inactive	inactive	–
CCN(C=O)CC	inactive	inactive	inactive	inactive	inactive	inactive	inactive	inactive	inactive	inactive	inactive	inactive	inactive	inactive	inactive	inactive	inactive	–	inactive	–
